Measurements taken from PubChem BioAssay (NCI).
This is part of a sample that, as a whole, favours compounds with a hit. Of some 79,000 tested, about 15% had one in any assay. No stated cut-off is given here; in the data, active means growth inhibition above about 70%; inactive means the rest. Where a SMILES comes first, the peptide text is derived from it. The star is where a group is joined. Boc = CC(C)(C)OC(=O)*

Assays:
[1] = NCI Yeast Anticancer Drug Screen. Data for the rad50 strain (AID 155);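 further: 0% = growth of vehicle-only cultures of the same strain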; details: S. cerevisiae rad50 strain growth inhibition; at 50.0 µM; hits give high values
Procedure, shortened: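 Yeast carrying a defined DNA repair defect were exposed to test compounds, and growth was compared with vehicle-treated controls to give percent inhibition.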

[2] = NCI Yeast Anticancer Drug Screen. Data for the mec2-1 strain (AID 157); details: S. cerevisiae mec2-1 strain, at 50.0 µM, hits give high values
Procedure, shortened: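 Yeast mec2-1 mutant treated with compound. Readout: growth inhibition vs vehicle controls.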

[3] = NCI Yeast Anticancer Drug Screen. Data for the sgs1 mgt1 strain (AID 161);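 further: 0% = growth of cultures given vehicle only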; details: S. cerevisiae sgs1 mgt1 strain, at 50.0 µM, hits give high values
Procedure, shortened: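 Read-out: growth inhibition vs vehicle controls. Cells: mutant yeast strain deficient in DNA damage repair.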

[4] = NCI Yeast Anticancer Drug Screen. Data for the cln2 rad14 strain (AID 165);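 further: 0% = growth equal to vehicle treated cultures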; details: S. cerevisiae cln2 rad14 strain, at 50.0 µM, hits give high values
Procedure, shortened: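 cln2 rad14 yeast strain; compound exposure; growth inhibition read vs vehicle controls.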

[5] = NCI Yeast Anticancer Drug Screen. Data for the bub3 strain (AID 167); details: S. cerevisiae bub3 mutant strain, at 50.0 µM, hits give high values
Procedure, shortened: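 Compounds were applied to a genetically altered yeast strain carrying a cell-cycle control defect. Growth inhibition was scored against vehicle-treated controls.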

[6] = NCI Yeast Anticancer Drug Screen. Data for the mlh1 rad18 strain (AID 175); details: S. cerevisiae mlh1 rad18 strain growth inhibition; at 50.0 µM; hits give high values
Procedure, shortened: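 Yeast w/ defined DNA-repair lesions; compound exposure; growth vs vehicle controls → % inhibition.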

Measured: growth inhibition

c1ccc2c(c1)Cc1c-2n[nH]c1-c1[nH]nc2c1Cc1ccccc1-2
inactive: [1] 26.6% | [2] 8.85% | [3] 34.8% | [4] 22.3% | [5] 16% | [6] 55.2%

COC(=O)CCSc1ccccc1
inactive: [1] 0.55% | [2] -12% | [3] 5.45% | [4] 6.7% | [5] -15.1% | [6] -7.6%

CC(/C=C/C(=O)c1ccccc1)=C\C=N\N(C)c1ccccc1
inactive: [1] 17.2% | [2] 2.8% | [3] -1.05% | [4] -40.8% | [5] 4.95% | [6] 1.5%

N#C/C(c1ccccc1)=[N+](/[O-])O
inactive: [1] 2.55% | [2] -4.9% | [3] 2.5% | [4] -20.7% | [5] -17.5% | [6] 13.7%

CCOC(=O)N/N=C(\C)c1ccc(OC)cc1
inactive: [1] 17.8% | [2] 21.9% | [3] 20.1% | [4] 11.3% | [5] 34.9% | [6] 19.1%

COc1ccc(COC(=O)Nc2ccccc2Cl)cc1
inactive: [1] 5.85% | [2] -9.45% | [3] -4.9% | [4] -6.9% | [5] 17% | [6] -6.35%

S=C(Nc1ccc(Cl)cc1)Nc1ccc(Cc2ccc(NC(=S)Nc3ccc(Cl)cc3)cc2)cc1
inactive: [1] 53.9% | [2] 36.2% | [3] 49.6% | [4] 59.4% | [5] 53.6% | [6] 20.4%

CS(=O)(=O)OC1C(O)C(O)OC(CO)C1O (stereo unspecified)
inactive: [1] -18.4% | [2] 12.9% | [3] 4.5% | [4] -49.7% | [5] 5.75% | [6] 7.7%

Nc1cc2c(C3OC(CO)C(O)C3O)[nH]nc2c(=S)[nH]1 (stereo unspecified)
inactive: [1] 40.8% | [2] 7.05% | [3] 15.5% | [4] 20.4% | [5] 8.15% | [6] 24.1%

COc1c(NC(=O)CC(C)=O)cccc1NC(=O)CC(C)=O
inactive: [1] -1.2% | [2] 14.4% | [3] -2.05% | [4] 7.95% | [5] -8.25% | [6] -11.3%

Nc1nc(=S)c2ncn(C3OC(COC(=O)c4ccc([N+](=O)[O-])cc4)C(OC(=O)c4ccc([N+](=O)[O-])cc4)C3OC(=O)c3ccc([N+](=O)[O-])cc3)c2[nH]1 (stereo unspecified)
inactive: [1] 3.35% | [2] 3.35% | [3] -2.65% | [4] -1.7% | [5] -5.65% | [6] 14.3%

[N-]=[N+]=Nc1ccccc1C(=O)N1C(=O)c2ccccc2C(=O)N(C(=O)c2ccccc2N=[N+]=[N-])c2ccccc21
inactive: [1] 1.35% | [2] 7.9% | [3] 0.8% | [4] 0.35% | [5] 11.9% | [6] -6.4%

Cc1ncc([N+](=O)[O-])cc1C(=O)O
inactive: [1] 1% | [2] 10% | [3] -0.75% | [4] -7.1% | [5] 5.7% | [6] -1.45%

COC(=O)C(Cc1ccccc1)NC(=O)C(Cc1ccccc1)NC(=O)OC(C)(C)C (stereo not drawn) (Boc-Phe-Phe-OMe; configuration not given here)
inactive: [1] -7.05% | [2] -4.3% | [3] -18.9% | [4] -51% | [5] 0.15% | [6] -6.4%

CN1CCc2c1nc(-c1ccc(Cl)cc1)c1c2N(C)CC1
inactive: [1] 5.15% | [2] 1.5% | [3] 0% | [4] 9% | [5] -9.55% | [6] -7.35%

CC1CCC2N(C1)CC1C3(O)CC4(O)C(CCC5C(=O)C(O)CCC54C)C3(O)CC(O)C1(O)C2(C)O (stereo unspecified)
inactive: [1] 5.5% | [2] -26.9% | [3] -10.8% | [4] 10.9% | [5] -9.1% | [6] -7.7%

Cc1ccc(SCC(=O)O)c(C)c1
inactive: [1] 27.1% | [2] 17.9% | [3] 18.1% | [4] 14% | [5] 7.65% | [6] -13.5%

Clc1ccc2c(c1)-c1c3c(nn1-c1ccccc1)-c1ccccc1SC3O2 (stereo unspecified)
inactive: [1] 23.3% | [2] 10.6% | [3] 17.9% | [4] 19.3% | [5] -1.5% | [6] -13.6%

CCN(CC)c1nc2c(c(=O)n(C)c(=O)n2C)n1CCCNCC(O)c1ccc(O)c(O)c1 (stereo unspecified)
inactive: [1] -15.7% | [2] -16.4% | [3] -30.9% | [4] -47.1% | [5] -1.85% | [6] -31.5%

Nn1nc2ccccc2n1
inactive: [1] -0.15% | [2] 0.2% | [3] -11.1% | [4] 1.6% | [5] 0.75% | [6] 1.45%

CC1=C(C(=O)NC(C)(C)C)CC(C(=O)NC(C)(C)C)C(C)N1 (stereo unspecified)
inactive: [1] -21.4% | [2] -25.8% | [3] -17.6% | [4] 2.45% | [5] -3.2% | [6] -18.2%
